SMILES strings stand for the structures. About 83,000 compounds went through this panel and 20% of them were active in at least one assay; those are over-represented in the sample as a whole.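 In brief: 96-well plates, 48 h treatment, single concentration, percent growth endpoint.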 Unmarked numbers belong to inactive results. Calls of active or inactive are those of the source.

The test system of this assay is SK-OV-3 ovarian. Briefly: NCI-60 one-dose screen, 48 h (100 = growth as untreated, 0 = no growth, -100 = all killed). Conditions: 10 µM. As to the method:
Growth inhibition of the SK-OV-3 human tumor cell line is measured as a screen for anti-cancer activity. Cells are grown in 96 well plates and exposed to the test compound for 48 hours. Compounds are tested at a single concentration, which is 10^-5 M for most compounds. The reported endpoint is percent growth (GI% or GIPRCNT), where numbers from 0 - 100% represent growth inhibition, and numbers from -100% - 0 represent cell death. For example, a value of 40 represents 60% growth inhibition. A value of 0 means no net growth occurred over the course of the experiment. A value of -40 indicates 40% of cells at the beginning of the experiment died by the end of the experiment. A value of -100 means all cells are dead at the end of the experiment.
NCI-60 Human Tumor Cell Lines Screen was performed using the standard one-dose NCI protocol, which is described in more detail at https://dtp.cancer.gov/discovery_development/nci-60/default.htm.
Compounds with GIPRCNT values below 10 were considered active. Activity score was based on GIPRCNT using the following formula: […]
Score is 0 for GIPRCNT values of 100 or above, 50 for GIPRCNT values of 0, and 100 for GIPRCNT values of -100.
For `CC1=C(N2CCOCC2)C(N2CCOCC2)=C(C)C(=O)C1=O`, the growth was 105%. As to `Nc1nc(Nc2ccccc2)n[nH]1`, the growth was 104%.

Turning to `Cc1cc(N(CCCNc2ccnc3cc(Cl)ccc23)Cc2ccc3c(c2)OCO3)nc(N2CCOCC2)n1`, the growth was 90.5%. As for `CC[C@H](C)C(=O)O[C@H]1CCC=C2C=C[C@H](C)C(CCC3C[C@@H](O)CC(=O)O3)[C@H]21` (stereo not given in full), the figure is 70.9%. With `COc1cc(-c2nnc(-c3c(-c4ccc(F)cc4)nc4ccccn34)o2)cc(OC)c1OC`, the growth is 76%. The value for `N#Cc1cccc(OCc2nc(N)nc(N)c2-c2ccc(Cl)c(Cl)c2)c1` was 39%; that for `Cc1cccc2c1O/C(=C\c1ccc([N+](=O)[O-])o1)C2=O` was 45.1%; that for `CN(C)C=Nc1cc(Cl)ccc1Cl` was 110%.

For `COc1ccc(NC(=O)CSc2nc3ccccc3c(=O)n2CCc2ccccc2)cc1`, the growth is 75.5%. As to `N#CCCN1C/C(=C/c2ccc(Cl)cc2)C(=O)/C(=C/c2ccc(Cl)cc2)C1`, the growth is -10.2% (active). The value for `CCN1Cc2c(/C=C/c3ccccc3)nc3ccc(OC)cc3c2N(c2cccc(Cl)c2)C1` was 77.3%; that for `CCOC(=O)CCC(NC(=O)c1ccc(N)cc1)C(=O)OCC` (stereo not given) was 109%; that for `CC/C(=C(/c1ccc(OCCN(C)C)cc1)c1ccc(OC(=O)CCCCC(=O)c2c(C)[nH]c(/C=C3\N=C(c4ccc[nH]4)C=C3OC)c2C)cc1)c1ccccc1` was 81.4%. For `NC(=O)CC1(c2ccccc2)CCCCC1`, the growth is 103%. The value for `O=C1ON=[N+](c2ccc(Cc3ccc([N+]4=NOC(=O)C4CN4CCOCC4)cc3)cc2)C1CN1CCOCC1` (stereo not given) was 88%; that for `O=c1[nH]c(-c2ccc(Cl)cc2)nc2sc3c(c12)CCCC3` was 92%. Turning to `COc1cc(-c2cc(/C=C/C(=O)c3ccc(F)c(F)c3)[nH]n2)cc(OC)c1OC`, the growth is 90%.

For the molecule `CCCN(CCC)CCC(O)c1cc2c(c3ccccc13)CCCC2` (stereo not given), the growth is 90.1%. As for `O=[N+]([O-])c1ccc(Oc2cccnc2)c([N+](=O)[O-])c1`, the figure is 104%; as for `CC/C(=C(/c1ccc(OCCN(C)C)cc1)c1ccc(OC(=O)CCCCCCCCC(=O)c2c(C)[nH]c(/C=C3\N=C(c4ccc[nH]4)C=C3OC)c2C)cc1)c1ccccc1`, 80.7%; as for `Nc1nccc(Nc2ccccc2)n1`, 109%. The value for `O=C1Nc2ccccc2C1=NC1CCCCC1` was 95.4%. `COc1ccc(C2=NN(C(=O)c3ccc(S(C)(=O)=O)cc3)C(c3ccc(OC)c(OC)c3)C2)c(OC)c1` (stereo not given): the growth was 84.2%. Turning to `Clc1ccccc1N=Cc1ccc2c(c1)OCO2`, the growth was 108%. With `C(CCCC1=NCCO1)CCCC1=NCCO1`, the growth is 105%. As for `Fc1ccc(-c2nnc(-c3c(-c4ccc(F)cc4)nc4ccccn34)o2)cc1`, the growth was 85.3%. As for `C#Cc1ccc(-n2c(/C=C/c3ccc(C(F)(F)F)cc3)nc3ncccc3c2=O)cc1`, the figure is 54.1%. As for `NC(=S)N=Nc1c(O)c2ccccc2c2ccccc12`, the figure is 92.3%; as for `Nc1ccc2c(c1)Cc1cc(N)c(Br)cc1-2`, 101%; as for `Cc1cc(=O)[nH]c(N/N=C/c2ccccc2O)n1`, 78.3%. The value for `CN(C)CCOc1nc2ccccc2c2c1-c1ccc(Cl)cc1C2=O` was 11.5%; that for `COc1ccc(-c2cc(/C=C3\C(=O)Nc4ccc(Cl)cc43)[nH]n2)cc1OC` was 94.6%. Turning to `Cc1ccc(NC(=O)NC2CCCCC2)cc1`, the growth was 95.8%. With `CCCCCCN1C(=O)C2=C(c3ccc(Cl)cc3)Nc3c(c(C)nn3-c3ccccc3)C2c2ccccc21` (stereo not given), the growth was 95.9%. The value for `O=C1N=NC2=C1c1c3ccccc3c(O)n1CC2` was 100%; that for `COc1ccc(-c2cc(/C=C/C(=O)c3cc(OC)c(OC)c(OC)c3)[nH]n2)cc1OC` was 39.3%; that for `Cc1nc2c(c(=O)[nH]1)OCN(Cc1ccccc1)C2` was 93.7%.

On to `O=C(O)C(SC(C(=O)O)c1ccccc1)c1ccccc1` (stereo not given), for which the growth is 99.7%.

Consider `O=C1C(c2ccccc2)C2C=CC(C2)N1O` (stereo not given), for which the growth was 106%. On to `CN(C)CCN1C(=O)c2cccc3c(-c4ccc5ncn(C6CCCCC6)c5c4)ccc(c23)C1=O`, for which the growth is 23%.

Source of the values: PubChem BioAssay (NCI).
